This is an account of results in PubChem BioAssay (NCI).

The panel holds about 83,000 compounds, 20% with a hit somewhere; the sample as a whole holds those more often.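 Testing used 96-well plates and a 48-hour single-concentration exposure. Example: -40 means 40% of the starting cells died.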 The source made the active and inactive calls. The calls were made as follows: active = growth percent below 10; inactive = the rest.

For the assay, the system named is CCRF-CEM leukemia. Briefly: NCI-60 one-dose screen, 48 h (100 = growth as untreated, 0 = no growth, -100 = all killed). The following applies: 10 µM unless noted.
In the case of `CC/C(=C(/c1ccc(Cl)cc1)c1ccc(OCCN2CCCC2)cc1)c1ccc(OC)cc1`, the growth is 40.6% (inactive).

Regarding `c1cc2[nH]ncc2cc1-c1nc2ccc3[nH]ncc3c2c2c1CCCC2`, the growth was 9.05% (active).

Consider `O=C(/C=C/c1ccc(Cl)cc1)c1cccc(Nc2nc(Nc3ccccc3)nc(Nc3ccccc3)n2)c1`, for which the growth was 76.2% (inactive).

Turning to `N#Cc1nc(-c2ccccc2)oc1S(=O)(=O)N1CCOCC1`, the growth was -20.9% (active).

In the case of `O=C1Nc2ccccc2/C1=C\c1nc(-c2ccccc2)n2ccccc12`, the growth was 84.1% (inactive).

With `O=C(COc1ccc(-c2nc3ccccc3[nH]2)cc1)N=Nc1c(O)[nH]c2ccc(Cl)cc12`, the growth was 27.6% (inactive).

Consider `COc1ccc(NC(=O)c2sc3nc(C)c(C(=O)/C=C/c4cccc(OC)c4)cc3c2N)cc1`, for which the growth was 7.32% (active).

Turning to `COc1cnc2c(c1)C(=O)c1c-2n(CCCNCCO)c(=O)c2ccncc12`, the growth is 11.1% (inactive).

For `O=C(Nc1nc2ccc(F)cc2s1)c1cccnc1Nc1ccc(Cl)cc1`, the growth was 5.11% (active).

For `N#CC1C=CN(CC(N)=O)c2ccc3cccnc3c21` (centres undefined), the growth is 78% (inactive).

As to `COc1ccc(-c2nc3c(c(-c4ccccc4)nn3-c3ccccc3)c(-c3ccc(N4CCN(C)CC4)cc3)c2C#N)cc1`, the growth is 85.3% (inactive).

On to `Cn1c(=O)c2[nH]c(N/N=C/c3ccccc3Br)nc2n(C)c1=O`, for which the growth was 104% (inactive).

For the compound `O=C(Nc1ccc(NC(=O)c2cc(=O)[nH]c3ccccc23)cc1)Nc1cccc(C(F)(F)F)c1`, the growth is 70.2% (inactive).

For `O=C1C(Cl)=C(Oc2ccccc2)C(=O)c2ccccc21`, the growth was 8.95% (active).
